Screening results (PubChem BioAssay)
RORg inh: inhibitors of mouse ROR gamma transcriptional activity. P51450. Drosophila S2 Gal4-RORgamma UAS-luciferase reporter, 20 h. Potency, µM (doses to about 53.6 µM), usual class: inhibitors. 5.4% of 310,000 active; also: nearly all actives have a fitted effect of over 60% in size
Target sequence (P51450 whole entry, looked up, the tested form may be a part): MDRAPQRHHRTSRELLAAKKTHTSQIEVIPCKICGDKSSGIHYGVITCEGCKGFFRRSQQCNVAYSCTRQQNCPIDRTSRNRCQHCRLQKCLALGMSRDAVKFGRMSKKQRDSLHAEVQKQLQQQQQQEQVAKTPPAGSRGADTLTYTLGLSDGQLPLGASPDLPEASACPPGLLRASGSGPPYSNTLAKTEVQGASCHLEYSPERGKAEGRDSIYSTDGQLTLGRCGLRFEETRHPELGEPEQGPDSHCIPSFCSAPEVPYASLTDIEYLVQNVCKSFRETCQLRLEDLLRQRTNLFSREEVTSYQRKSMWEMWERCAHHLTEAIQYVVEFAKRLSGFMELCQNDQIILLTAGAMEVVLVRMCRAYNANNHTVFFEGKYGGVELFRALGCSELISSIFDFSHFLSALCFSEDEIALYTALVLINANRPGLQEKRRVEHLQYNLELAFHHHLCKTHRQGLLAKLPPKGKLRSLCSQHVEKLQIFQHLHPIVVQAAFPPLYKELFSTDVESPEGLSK
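Stable Schneider cell line, Gal4 DNA-binding domain fused to ROR gamma, UAS-luciferase. Cmpd 1 hr RT → CuSO4 700 uM final → 20 hr RT → luciferase reagent 10 min → luminescence.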
Coupling enz: inhibits coupling enzyme system, counter-screen for aldolase hits; 0.67% of 290,000 active; coupling enzyme system counterscreen, AmpLite Red fluorescence; activity change, negative = inhibition, % at 58.2 µM, hits read low; in the data active = activity change below about -30%
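Counterscreen lacking aldolase: glyceraldehyde-3-phosphate coupling-enzyme reagent preincubated 10 min at RT with compound (at 57.5 uM final), then substrate/coupling system with AmpLite Red added; fluorescence read at 525/598 nm after 20 min RT.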
Gal4-VP16 FLuc: inhibits Gal4-VP16 luciferase reporter, ROR gamma counter-screen; 3.5% of 310,000 active; AID 2546; Drosophila S2 Gal4-VP16 UAS-luciferase, luminescence, 20 h; Potency, µM (series often up to 53.6 µM), actives largely listed as inhibitors;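 also: Gal4-VP16 expression switched on by copper sulfate through the metallothionein promoter; nearly all actives have a fitted effect of over 50% in size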
TSHR antag: blocks TSH signaling through the human TSH receptor; P16473; TSHR-expressing cells, TSH-stimulated cAMP HTRF, 2 h; hits give low values; activity change, negative = inhibition, % at 11.5 µM; 0.2% of 330,000 active; AID 504810;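 active = activity change below a set negative limit, meaning inhibition stronger than a set level, cut at about -70% in these data; inconclusive = activity change between two set negative limits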
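TSHR-expressing cells were treated with compounds, then stimulated with TSH at EC80 (4nM final) for 2 hours at 37 deg C. Cellular cAMP was measured by HTRF competition between lysate cAMP and cAMP-d2 for a cryptate-labelled anti-cAMP antibody.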
ELG1 repair inh: inhibitors of ELG1-dependent DNA repair in HEK293T cells; HEK293T ELG1-luciferase reporter, luminescence, 16 h; DNA damage induced by 5-fluorouridine; Potency, µM (top dose mostly 46.1 µM), actives largely listed as inhibitors; 2.3% of 330,000 active; also: nearly all actives have a fitted effect of over 55% in size
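Cells (2,000 per well) received 5-fluorouridine plus test compound or DMSO and were incubated 16 hr at 37 °C, 5% CO2. Luciferase activity was read by luminescence 30 min after ONE-Glo addition; signal suppression marked inhibition of damage-induced ELG1 function.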
Each line names hits and unclear results; the compound was inactive in the other large screens. Shown are actives, neighbours in structure and some others; about 8% of the full set was active somewhere. Unless noted, calls follow the shape of the dose curve; as a rule, active = well fitted curve in the direction sought with a large enough effect; inconclusive = small, poorly fitted or top-dose-only effect, or another doubt; inactive = no such curve, though single readings can be large; an effect the other way counts as inactive or inconclusive.

O=C(Nc1ccccc1N1CCOCC1)c1cc(-c2ccco2)nc2ccccc12	ELG1 repair inh 5.17µM
CCOC(=O)c1ccc(NC(=O)c2nc[nH]c2C(=O)N(C)Cc2ccccc2)cc1	RORg inh 10µM, Gal4-VP16 FLuc inconclusive
CCCCCCCCCCCCCCCCOC[C@H](COP(=O)([O-])OCC[N+](C)(C)C)OC(=O)CCCCCCCC(=O)O	Gal4-VP16 FLuc inconclusive (no result: TSHR antag, ELG1 repair inh)
Cc1cc(C)c(C)c(S(=O)(=O)N2CCC(C(=O)NCC(c3ccccc3)N(C)C)CC2)c1C (stereo unspecified)	none
CCN(CC)S(=O)(=O)c1ccc(-c2csc(C)n2)cc1	none
CCOC(=O)N1CCN(C(=S)NC(=O)c2cc(Br)ccc2Cl)CC1	RORg inh 0.891µM, Gal4-VP16 FLuc 5.01µM
CS/C(N)=N/N=C/c1c(O)ccc2ccccc12	RORg inh 0.891µM, Gal4-VP16 FLuc 7.08µM, ELG1 repair inh inconclusive
CCc1ccc(-n2c(Cn3nc(C(F)(F)F)cc3C)n[nH]c2=S)cc1	RORg inh 4µM, Gal4-VP16 FLuc inconclusive
Nc1c(C(=O)N2CCOCC2)sc2nc3c(cc12)CCCC3	RORg inh 10µM, Gal4-VP16 FLuc inconclusive, ELG1 repair inh inconclusive
Cc1cc2c(C)nc(Cc3ccccc3)nc2o1	ELG1 repair inh 18µM
COC(=O)CCNC(=O)c1nn(Cc2ccccc2)c(=O)c2ccccc12	none
COc1ccc(Cn2c(C)ccc2C)cc1	none
CC(=O)Nc1nnc(-c2ccccn2)o1	ELG1 repair inh inconclusive
Cc1[nH]c2ccccc2c1C(=O)C(=O)N1CCN(c2cccc(Cl)c2)CC1	none (no result: Coupling enz)
COc1ccc(-n2ncc3c(SCC(=O)N4CCN(c5ccccc5OC)CC4)ncnc32)cc1	ELG1 repair inh 16µM
Cc1ccc(NC(=O)COc2ccc(Br)cc2CO)cc1S(=O)(=O)N1CCOCC1	ELG1 repair inh 20.6µM (no result: RORg inh, Coupling enz, Gal4-VP16 FLuc)
CCc1ccc(NC(=S)N2CCC(NC(=O)c3ccccc3)CC2)cc1	none
CCOC(=O)c1ccc(N2CCOCC2)c(NC(=O)c2nccnc2C(=O)O)c1	none (no result: Coupling enz)
CC12CCC(=O)N1C(C(=O)NNC(=O)COc1ccccc1F)CS2 (stereo unspecified)	none (no result: RORg inh, Coupling enz, Gal4-VP16 FLuc)
O=C(NCC1CCCN1S(=O)(=O)c1cccs1)C(=O)Nc1ccc(F)cc1F (stereo unspecified)	none (no result: RORg inh, Coupling enz, Gal4-VP16 FLuc)
CCc1cccc2c(C(=O)CCl)c[nH]c12	RORg inh inconclusive, Gal4-VP16 FLuc 14.1µM
COc1c(C)cc(C(=O)C2CCCN(C(=O)c3cc(C4CC4)[nH]n3)C2)cc1C (stereo unspecified)	RORg inh inconclusive, ELG1 repair inh inconclusive (no result: Coupling enz)
COc1ccc(C2=N[C@@H](C(C)C)CO2)cc1	none (no result: TSHR antag, ELG1 repair inh)
O=C(CCNC(=O)c1ccc(Cl)cc1)Nc1nc2ccccc2[nH]1	ELG1 repair inh inconclusive (no result: RORg inh, Coupling enz, Gal4-VP16 FLuc)
CC1(C)C(=O)C(c2ccccc2)=C2CN3C(=O)N(CCc4ccccc4)C(=O)C3(Cc3ccccc3)C=C21 (stereo unspecified)	none (no result: TSHR antag, ELG1 repair inh)
COc1ccc(CNC(=O)c2ccc(S(=O)(=O)NCc3ccco3)cc2)cc1	none (no result: RORg inh, Coupling enz, Gal4-VP16 FLuc)
O=C1c2c(O)cc(O)cc2OC(c2ccc(O)c(O)c2)C1O (stereo unspecified)	none (no result: ELG1 repair inh)
CC(C)(C)C1CCc2c(sc(NC(=O)CSc3ncn[nH]3)c2C#N)C1 (stereo unspecified)	RORg inh inconclusive, Gal4-VP16 FLuc 11µM, ELG1 repair inh inconclusive
N=C1/C(=C\c2ccc(-c3cc(Cl)cc(Cl)c3)o2)C(=O)N=C2SC=C(c3ccccc3)N12	none
CC1(C)CC(=O)c2c(O)cc(OCC(=O)N3CCN(c4ccccc4)CC3)cc2O1	none
Nc1nc(-c2nn(Cc3ccccc3F)c3ncccc23)ncc1C1CC1	RORg inh 1.78µM, Gal4-VP16 FLuc 12.6µM (no result: TSHR antag, ELG1 repair inh)
COc1cc(OC)cc(C(=O)Nc2cccc(C(C)=O)c2)c1	RORg inh inconclusive
CCOc1ccccc1N1CCN(C(=O)c2ccc(OCC(=O)N3CCOCC3)c(OC)c2)CC1	none
CC(C)(C)NS(=O)(=O)c1ccc(NC(=S)NC(=O)C2CCC2)cc1	RORg inh 18µM, ELG1 repair inh inconclusive (no result: Coupling enz)
Cc1ccc2c(c1)-c1[nH]c(=S)ncc1CS2	RORg inh 2.2µM
CCc1ccc(N2CSC3=C(C#N)C(c4cccs4)CC(=O)N3C2)cc1 (stereo unspecified)	ELG1 repair inh inconclusive
O=C(C1CC1)N1CCc2cc(Br)cc(S(=O)(=O)N3CCN(c4ccccn4)CC3)c21	Gal4-VP16 FLuc 22µM
CCCCC1(COC(=O)CCC(=O)O)C(=O)N(c2ccccc2)N(c2ccccc2)C1=O	none
Cc1ccc(N2CCOCC2)c2c1C(=O)c1ccccc1C2=O	ELG1 repair inh inconclusive
Cc1ccc2nc(NC(=S)NC(=O)c3cccs3)sc2c1	RORg inh 1.1µM, Gal4-VP16 FLuc 3.2µM, ELG1 repair inh inconclusive
Cc1nc(Nc2ccccc2)sc1-c1ccccc1	RORg inh 11µM, Gal4-VP16 FLuc 11µM, ELG1 repair inh inconclusive
O=C(Oc1cccc(NC2=NS(=O)(=O)c3ccccc32)c1)c1cccnc1	none
COc1cc(C(C)=O)ccc1OCC(O)CNCC(O)c1ccccc1 (stereo unspecified)	ELG1 repair inh inconclusive
COc1ccc(CCN(C)C(=S)NC(=O)c2ccc(F)cc2Cl)cc1OC	RORg inh 1.6µM, Gal4-VP16 FLuc 4µM, ELG1 repair inh inconclusive
COc1ccc(NS(=O)(=O)c2cccc(NC(=O)c3ccc(Cl)nc3)c2)cc1	RORg inh inconclusive, Gal4-VP16 FLuc 2.82µM, ELG1 repair inh inconclusive
CC(C)(C)OC(=O)N[C@@H](Cc1ccccc1)C(=O)N[C@@H](CO)[C@H](O)[C@@H]1C[C@@H]1C(=O)NC1CC1	none
Nc1c(N2CCOCC2)cc(Cl)c2nonc12	Coupling enz -38
COc1cc(OC)c2cc(-c3ccncc3)cnc2c1	none (no result: TSHR antag, ELG1 repair inh)
COc1ccc(C(=O)NCc2nnc(SCC(=O)Nc3nc4ccc(C)cc4s3)o2)cc1OC	RORg inh 7.9µM, Gal4-VP16 FLuc 7.9µM, ELG1 repair inh inconclusive
CC1CCCN(Cc2c(O)ccc3c(=O)c(-c4nc5ccccc5s4)c(N)oc23)C1 (stereo unspecified)	RORg inh 25.1µM, Gal4-VP16 FLuc inconclusive
CC(=O)CC1(OC(C)=O)C(=O)N(C)c2ccccc21 (stereo unspecified)	RORg inh 6.31µM, Gal4-VP16 FLuc 14.1µM, ELG1 repair inh inconclusive
CCN(CC)S(=O)(=O)c1cccc(NC(=O)COC(=O)c2cc(C)oc2C)c1	ELG1 repair inh 21µM
Cc1ccc(-c2nc(CSCC(=O)Nc3cc(C)on3)c(C)o2)cc1	RORg inh inconclusive, Gal4-VP16 FLuc 6.3µM, ELG1 repair inh inconclusive
Cc1c(Cl)cccc1NC(=S)N1CCCN(Cc2ccc(F)cc2)C1	RORg inh 16µM, Gal4-VP16 FLuc inconclusive
CCOc1ccc2nc(NC(=O)CN3CCC(n4nnc5cc(F)ccc54)CC3)sc2c1	ELG1 repair inh 9.2µM
Cc1ccc2nc(N3CCN(C)CC3)c(C=O)c(=O)n2c1	none
COc1ccc2[nH]cc(CCNc3ncnc4ccc(-c5c(C)noc5C)cc34)c2c1	none (no result: TSHR antag, ELG1 repair inh)
O=C(Nc1ccc(N2CCOCC2)cc1)c1ccc([N+](=O)[O-])o1	RORg inh 11µM, Gal4-VP16 FLuc inconclusive, ELG1 repair inh inconclusive
CCOc1ccc(/C=C2/SC(=S)N(n3c(C)ccc3C)C2=O)cc1	RORg inh inconclusive
